Rows were chosen to be rich in hits. Some 1.6% of all compounds tested hit in one or more screens of this group.
m5-HT2A agonist: mouse Htr2a agonists via beta-arrestin recruitment, primary screen, cell-based, luminescence; 5-hydroxytryptamine receptor 2A (Mus musculus), P35363; CHO-K1 mHTR2A beta-arrestin complementation; percent of 30 µM serotonin response; activation, % at 7.6 µM; hit rate 0.66% among 360,000;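 active = activation above a run cutoff, the mean activation of all tested compounds plus 3 SD, cut at about 14% in these data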;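 also: 0% = plate median of compound wells and 100% = 30 µM serotonin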
MOR-DOR inv ag: inverse agonists of MOR-DOR heterodimerization, primary screen, cell-based, luminescence; inhibition, % at 9.3 µM; cell-based MOR-DOR heterodimer luminescence, inverse agonism; AID 504357, 2011; hit rate 0.21% among 340,000; Mu-type opioid receptor (Homo sapiens) + Delta-type opioid receptor (Homo sapiens), …; in the data active = inhibition above about 22%, passing the limit was not always enough;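 also: 0% = cells with DMSO and 100% = wells without cells with DMSO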
HTR5A inv ctr: HTR5A inverse agonists in luminescence cell assay, primary screen, counter-screen for OPRM1-OPRD1 heterodimer inverse agonist project, full-deck HTS | HTR5A cell line, inverse agonism | inhibition, % at 9.3 µM | hit rate 0.083% among 340,000 | AID 504634, 2011; in the data active = inhibition mostly above about 23%, no sharp cut-off; inactive = mostly below about 18%;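 also: 0% = cells with DMSO and 100% = no-cell wells with DMSO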
Target sequence (P47898 whole entry, looked up): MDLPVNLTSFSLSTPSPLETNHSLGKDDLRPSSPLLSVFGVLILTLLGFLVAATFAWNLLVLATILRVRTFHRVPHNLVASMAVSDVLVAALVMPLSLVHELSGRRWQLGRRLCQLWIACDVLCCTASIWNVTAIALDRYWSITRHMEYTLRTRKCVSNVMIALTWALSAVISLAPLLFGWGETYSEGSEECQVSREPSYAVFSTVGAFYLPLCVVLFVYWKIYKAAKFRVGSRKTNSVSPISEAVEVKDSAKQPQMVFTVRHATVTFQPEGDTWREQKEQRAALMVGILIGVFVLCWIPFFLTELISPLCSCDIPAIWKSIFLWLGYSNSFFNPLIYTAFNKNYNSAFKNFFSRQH
OPRM1-OPRD1 ag: agonists of OPRM1-OPRD1 heterodimerization, primary screen, cell-based, luminescence | hit rate 0.3% among 340,000 | AID 504326, 2011 | cells | activation, % at 9.3 µM | Mu-type opioid receptor (Homo sapiens) + Delta-type opioid receptor (Homo sapiens), …;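 also: 0% = vehicle-treated cells and 100% = reference agonist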
HTR5A ag ctr: HTR5A agonists in luminescence cell assay, primary screen, counter-screen for OPRM1-OPRD1 heterodimer agonist project, full-deck HTS; AID 504692, 2011; hit rate 0.61% among 340,000; cell-based; 5-hydroxytryptamine receptor 5A (Homo sapiens), P47898; activation, % at 9.3 µM; in the data active = activation mostly above about 9.5%, no sharp cut-off; inactive = mostly below about 7.6%;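 also: 0% = cells with vehicle only and 100% = reference agonist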
MOR-DOR ag conf: agonists of MOR-DOR heterodimerization, confirmation, cell-based, luminescence | shares compounds with OPRM1-OPRD1 ag | cells, luminescence complementation | activation, % at 9.3 µM | hit rate 45% among 830 | AID 504904, 2011;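 also: 0% = vehicle-treated cells and 100% = reference agonist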
HTR5A ag ctr2: HTR5A agonists in cells, counter-screen for OPRM1-OPRD1 heterodimer agonist project, cell-based, luminescence; shares compounds with OPRM1-OPRD1 ag; HTR5A agonist counterscreen; activation, % at 9.3 µM; hit rate 8% among 830; AID 504905, 2011; in the data active = activation above about 17%;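 also: 0% = vehicle-treated cells and 100% = reference agonist response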
* marks the source's active call; other numbers are inactive results; i = inactive; nt = no result given. Rule as the data show it, unless noted: active = activation above about 18%; inactive = the rest.

SMILES	m5-HT2A agonist	MOR-DOR inv ag	HTR5A inv ctr	OPRM1-OPRD1 ag	HTR5A ag ctr	MOR-DOR ag conf	HTR5A ag ctr2
Cc1ccc(-c2csc3ncnc(-n4nnc5ccccc54)c23)cc1	1.4	-121.5	-0.1	22.9*	9.3	2.2	0.1
CCN1CC(CN(C)Cc2cn(-c3cccc(C)c3)nc2-c2cccc(F)c2)CC1=O (stereo not drawn)	-1.0	-103.7	-4.5	19.9*	1.6	-0.1	5.0
CC(NC(=O)c1ccc(-c2cc(C(F)(F)F)ccc2Cl)o1)c1ccccc1 (stereo not drawn)	7.4	-15.4	-20.2	2.9	-2.3	nt	nt
CC(C)[C@H](NC(=O)OC(C)(C)C)C(=O)N/N=C/c1ccc2nccnc2c1	4.8	14.3	-10.2	-2.9	1.2	nt	nt
Oc1ccccc1-c1nc(NCC2CCCO2)c2ccccc2n1 (stereo not drawn)	-0.9	5.4	-10.8	-1.0	3.6	nt	nt
O=C(c1cccc(C(F)(F)F)c1)C1CCCN(Cc2ccc(OCCO)cc2)C1 (stereo not drawn)	-4.5	9.0	-15.5	-1.6	5.9	nt	nt
COC(=O)C1CCN(Cc2cn(-c3ccccc3)nc2-c2ccc3c(c2)OCO3)CC1	0.7	-266.9	-3.4	51.0*	1.2	10.6	13.0
CCCCCCCCCCOC(=O)Cn1c(COc2ccccc2C)[n+](C)c2ccccc21	9.9	-134.3	-48.4	28.2*	13.0*	35.5*	13.5
NS(=O)(=O)c1ccc(NC2=CC(c3ccc([N+](=O)[O-])cc3)N(c3ccc(S(N)(=O)=O)cc3)C2=O)cc1 (stereo not drawn)	0.5	24.9	2.5	-4.9	-1.1	nt	nt
Cc1cc(NC(=O)CSc2nc(C(C)C)nc3sc(C)c(C)c23)no1	2.1	-31.7	-20.9	5.7	-5.4	nt	nt
CCOC(=O)C1(CCOc2ccccc2)CCN(Cc2cccn2-c2cccnc2)CC1	-2.4	i	4.7	224.3*	-1.7	239.7*	0.7
COc1ccc(S(=O)(=O)N2CCCCC2)cc1NC(=O)c1cc(C)on1	-3.3	-7.8	-5.6	1.6	2.0	nt	nt
C=CC[n+]1c(-c2ccc(OCC)cc2)csc1NNC(=O)Nc1ccccc1	0.5	-30.1	-32.7	5.1	10.5	nt	nt
O=C(NCc1cccc(CNC(=O)C(=O)NCc2ccco2)c1)C(=O)NCc1ccco1	11.2	-15.2	5.7	3.0	-2.2	nt	nt
CCOC(=O)c1ccc(CNC(=O)C2CCC(=O)N(CCc3ccccc3)C2)o1 (stereo not drawn)	-1.3	3.3	9.5	-0.6	-4.5	nt	nt
CCOC(=O)c1nn(C)c(=S)n(C)c1=O	2.8	1.7	6.0	-0.3	-1.5	nt	nt
COc1ccc(NC(=O)COc2ccccc2C(=O)NCC(c2ccccc2)N(C)C)cc1Cl (stereo not drawn)	-2.7	i	-1.7	64.5*	-0.6	62.1*	-0.3
O=C(CN1C(=O)C2C3C=CC(C3)C2C1=O)OCC(=O)c1ccc([N+](=O)[O-])cc1 (stereo not drawn)	7.2	15.1	6.5	-2.8	-2.3	nt	nt
Cc1nc2scc(-c3ccc(C(C)C)cc3)c2c(=O)n1N	3.8	nt	nt	nt	nt	nt	nt
COc1ccc(/C=N\NC(=O)COc2ccc(C(C)(C)C)cc2)cc1Cn1nc(C)cc1C	0.9	-189.6	-11.0	45.1*	4.4	0.8	3.4
COc1cc(/C=C2\C(=N)N3N=C(S(C)(=O)=O)SC3=NC2=O)cc(OC)c1OCCOc1ccc(C)cc1	-4.7	3.0	-4.7	-0.5	1.2	nt	nt
CCOC(=O)C1C(=O)NC(c2ccccc2)=NC1c1ccc(Br)cc1 (stereo not drawn)	-1.9	-18.8	-3.2	3.3	1.1	nt	nt
CCCCNC(=O)C(NC(=O)c1ccc(=O)[nH]c1)C(=O)c1ccccc1 (stereo not drawn)	-2.8	nt	nt	nt	nt	nt	nt
Cc1oc(-c2ccccc2Cl)nc1CN(Cc1ccccn1)C[C@@H]1CCC(=O)N1	-0.8	10.2	7.8	-1.4	-0.4	nt	nt
C/C(=N\Nc1ccc(C(F)(F)F)cn1)c1ccncc1	0.0	-5.9	-2.4	1.3	4.5	nt	nt
SMILES	m5-HT2A agonist	MOR-DOR inv ag	HTR5A inv ctr	OPRM1-OPRD1 ag	HTR5A ag ctr	MOR-DOR ag conf	HTR5A ag ctr2
CC(=O)c1ccc(NC(=O)Nc2ccc3c(c2)N(C)C(=O)CS3)cc1	1.3	-293.0	12.0	50.2*	1.7	119.6*	-0.9
c1ccc(CCNc2ccnc3cc4ccccc4cc23)cc1	-7.2	-164.0	3.8	32.0*	9.6	24.3*	11.5
COC(=O)[C@@]1(Cc2ccc(OC)cc2)[C@H]2c3cc(C(=O)N(C)C)n(Cc4c(CO)[nH]cc(C)c4=O)c3C[C@H]2CN1C(=O)c1ccccc1	-3.9	15.7	-3.9	-2.7	1.5	nt	nt
Cc1cc(C)cc(NS(=O)(=O)CCCS(=O)(=O)Nc2cc(C)cc(C)c2)c1	0.2	-145.4	-22.4	29.9*	5.7	1.1	-4.2
COc1ccc(C(CNC(=O)Cc2ccc(-c3ccccc3)cc2)N(C)C)cc1 (stereo not drawn)	-9.9	i	-2.4	320.2*	0.8	-2.7	-3.6
CCCC(C)C(=O)Nc1ncc(S(=O)(=O)c2ccc([N+](=O)[O-])cc2)s1 (stereo not drawn)	9.1	-111.6	-12.3	20.9*	7.0	-1.7	1.6
COc1ccccc1-c1nnc(SCC(=O)N2CCCC2)o1	6.8	8.9	-36.5	-1.4	12.9	nt	nt
O=C1c2[nH]nc(-c3ccccc3O)c2C(c2ccc(F)cc2)N1Cc1ccco1 (stereo not drawn)	0.6	-99.5	0.3	19.7*	-0.1	10.1	1.8
CN(C)CCCN(C(=O)c1ccc(Br)s1)c1nc2cc3c(cc2s1)OCCO3	-10.7	-183.4	-1.6	35.3*	0.7	92.5*	0.1
N#CCC(=O)N/N=C/c1cn(Cc2ccc(Cl)c(Cl)c2)c2ccccc12	0.0	-97.3	6.0	19.0*	6.0	13.8	6.0
O=S(=O)(NCCSc1nnc(-c2ccco2)n1-c1ccccc1)c1ccccc1	4.8	-77.7	-13.6	18.7*	2.3	1.4	15.4
COc1cc2ccccc2cc1C(=O)NCC(c1cccs1)N(C)C (stereo not drawn)	-5.1	-375.2	4.9	71.7*	-1.8	-0.4	6.2
O=C(COc1ccccc1Cl)Nc1ccc(N2CCN(C(=O)c3ccccc3)CC2)cc1	-0.6	-1.7	-30.9	0.3	1.9	nt	nt
CC(C)[C@H](NC(=O)c1ccccc1)C(=O)OCC(=O)NCc1ccc2c(c1)OCO2	-2.8	13.4	-9.5	-2.6	2.3	nt	nt
CCc1ccc(NC(=O)N(CCCN2CCOCC2)Cc2cccs2)cc1	-5.2	-201.8	-25.2	34.1*	8.6	47.2*	-3.8
Cc1ccccc1OCC(O)Cn1c(=N)n(Cc2ccccc2)c2ccccc21 (stereo not drawn)	-10.8	-154.7	-5.8	31.1*	2.0	53.4*	7.8
Cc1cc(OCC(=O)NCCc2c[nH]c3ccccc23)c2c(C)c(C)c(=O)oc2c1	4.3	18.0	18.7	-3.6	3.5	nt	nt

Screening data from PubChem BioAssay.
